# Assay results: ChEMBL document CHEMBL4513139, “CO-ADD screening of University of Strathclyde (UK) compounds”
# Results with a measured potency or affinity are listed apart.
# Experiments:
# [1] = system: Staphylococcus aureus; conditions: Concentration 32 ug.mL-1; ASSAY_TEST Inhibition of Bacterial Growth; detection method Absorption (OD600); MEDIA CAMHB; plate type 384well; NBS; CORNING #3640; time 18 hr
# [2] = system: Escherichia coli; conditions: Concentration 32 ug.mL-1; ASSAY_TEST Inhibition of Bacterial Growth; detection method Absorption (OD600); MEDIA CAMHB; plate type 384well; NBS; CORNING #3640; time 18 hr
structure (smiles),measurement,setting,value
CCOP(=O)(OCC)C(Cc1cn(Cc2cnc(C)nc2N)nn1)C(=O)O.O=C(O)C(F)(F)F (configuration not stated),Inhibition,[1],18.42%
same,Inhibition,[2],-15.56%
